# Laboratory results reported in PubChem BioAssay AID602144 (Vanderbilt Specialized Chemistry Center, 2011).
# A number with no mark means an inactive call. Calls of active or inactive are those of the source. No stated cut-off is given here; in the data, active means remaining activity below about 50%; inactive means the rest.
# Biological target: Phospholipase D1 (Homo sapiens) (UniProt Q13393)
# Assay: PLD1 inhibitors in cells, Calu-1 cells, single concentration (AID 602144);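 further: tested at 200 nM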
# Details: cellular PLD1 activity, stronger effect = lower value
# Chain of Phospholipase D1 (Homo sapiens) (Q13393 whole entry, looked up): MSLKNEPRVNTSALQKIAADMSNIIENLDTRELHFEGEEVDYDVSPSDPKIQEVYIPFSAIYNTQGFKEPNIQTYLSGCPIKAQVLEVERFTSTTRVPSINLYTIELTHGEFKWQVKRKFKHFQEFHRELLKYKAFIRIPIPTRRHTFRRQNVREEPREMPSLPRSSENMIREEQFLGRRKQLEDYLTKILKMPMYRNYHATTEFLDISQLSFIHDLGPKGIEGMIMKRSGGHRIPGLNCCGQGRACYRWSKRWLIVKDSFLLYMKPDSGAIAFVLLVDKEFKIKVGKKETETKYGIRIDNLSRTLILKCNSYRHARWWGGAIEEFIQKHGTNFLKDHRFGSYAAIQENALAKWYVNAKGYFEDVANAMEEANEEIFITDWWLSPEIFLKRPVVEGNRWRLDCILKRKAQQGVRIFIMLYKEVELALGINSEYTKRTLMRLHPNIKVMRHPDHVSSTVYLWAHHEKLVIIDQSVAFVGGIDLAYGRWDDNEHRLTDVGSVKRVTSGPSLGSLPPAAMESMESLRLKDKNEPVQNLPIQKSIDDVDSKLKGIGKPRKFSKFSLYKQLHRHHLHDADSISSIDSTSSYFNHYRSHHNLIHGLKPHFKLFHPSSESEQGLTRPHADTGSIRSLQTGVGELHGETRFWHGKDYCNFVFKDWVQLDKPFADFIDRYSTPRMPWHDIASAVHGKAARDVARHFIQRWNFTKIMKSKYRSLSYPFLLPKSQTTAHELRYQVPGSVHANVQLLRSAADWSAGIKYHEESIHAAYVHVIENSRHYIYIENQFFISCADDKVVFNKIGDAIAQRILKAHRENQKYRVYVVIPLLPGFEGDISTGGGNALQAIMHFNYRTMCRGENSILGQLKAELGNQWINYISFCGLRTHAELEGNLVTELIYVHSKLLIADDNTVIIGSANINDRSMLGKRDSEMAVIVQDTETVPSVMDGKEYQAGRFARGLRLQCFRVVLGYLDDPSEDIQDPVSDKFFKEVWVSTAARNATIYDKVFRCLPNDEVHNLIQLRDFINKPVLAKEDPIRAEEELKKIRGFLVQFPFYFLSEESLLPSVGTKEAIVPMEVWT
# Chain of Phospholipase D1 (Homo sapiens) (Q13393 whole entry, looked up): as above
row,Compound,remaining activity
1,O=C(NCCN1CCC2(CC1)C(=O)NCN2c1ccc(F)c(F)c1)c1cnc2ccccc2c1,91.3%
2,O=C(NCCN1CCC2(CC1)C(=O)NCN2c1cccc(F)c1)c1ccc(F)nc1,117%
3,O=C(NCCN1CCC2(CC1)C(=O)NCN2c1cccc(Cl)c1)c1cnc2ccccc2c1,55.4%
4,O=C(NCCN1CCC2(CC1)C(=O)Oc1ccccc12)c1cnc2ccccc2c1,105%
5,O=C(NCCN1CCC2(CC1)C(=O)N(Cc1ccccc1)c1ccccc12)c1ccc2ccccc2c1,98.9%
6,O=C1c2ccccc2C(=O)N1CCN1CCC2(CC1)C(=O)NCN2c1ccccc1,102%
7,O=C(NCCN1CCC2(CC1)C(=O)NCN2c1ccccc1)C1(c2ccccc2)CCC1,94.9%
8,C[C@@H](CN1CCC2(CC1)C(=O)NCN2c1ccccc1)NC(=O)c1ccc2ccccc2c1,4.56% (active)
9,O=C(CCN1CCC2(CC1)C(=O)NCN2c1ccccc1)Nc1cnc2ccccc2c1,123%
10,O=C(NCCN1CCC2(CC1)C(=O)NCN2c1ccc(F)cc1)c1ccc2ccccc2c1,75.2%
11,O=C(NCCN1CCC2(CC1)C(=O)NCN2c1ccccc1)C1C[C@H]1c1ccccc1 (some centres undefined),138%
12,O=C(NCCN1CCC2(CC1)C(=O)NCN2c1ccccc1)c1ncccc1F,110%
13,O=C(NCCN1CCC2(CC1)C(=O)NCN2c1cccc(F)c1)c1c(F)cccc1F,80.5%
14,O=C(NCCN1CCC2(CC1)C(=O)NCN2c1cccc(Cl)c1)c1ccc2ccccc2c1,57.3%
